Source: PubChem
KB-3-1 tox = KB-3-1 parental cell cytotoxicity; Potency, µM (top dose mostly 46.1 µM), usual class: cytotoxic; 1.4% of 400,000 active; KB-3-1 viability, CellTiter-Glo ATP luminescence, 72 h; further: on the % scale 0 is the no-effect control and ±100 the full control effect; nearly all actives have a fitted effect of over 60% in size
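Multi-concentration cytotoxicity screen in KB-3-1 cells grown in DMEM lacking phenol red with 10% FBS. After 72 h at 37 °C with compound, ATP-dependent luminescence was recorded.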
SW480 rereplic = DNA re-replication induction in SW480 cells; SW480 DNA re-replication, Hoechst DNA content imaging, 48 h; Potency, µM (highest dose often 46.1 µM), for the others: at the highest dose re-replication activation, actives largely listed as activators; 1.8% of 340,000 active; further: % of control where 0% means no effect; nearly all actives have a fitted effect of over 55% in size
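Readout is total intensity of Hoechst-stained nuclei, excited at 405 nm and collected at 500-530 nm. Compound treatment lasted 48 hr at 37 C in 5% CO2 before staining.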
KB-V1 cytotox = kills drug-selected multidrug resistant KB-V1 cells; KB-V1 MDR cells viability, CellTiter-Glo, 72 h; Potency, µM (series often up to 46.1 µM), usual class: cytotoxic; 3.4% of 400,000 active; AID 1347076; further: on the % scale 0 is the no-effect control and ±100 the full control effect; nearly all actives have a fitted effect of over 60% in size
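In this primary screen, KB-V1 cells overexpressing P-gp are incubated with library compounds (lowest to highest concentration) for 72 h at 37 degrees C before a luminescent ATP viability read.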
HT1080NT lethal = kills 2HG-producing HT-1080-NT fibrosarcoma cells; HT-1080-NT fibrosarcoma viability, CellTiter-Glo ATP luminescence, 48 h; Potency, µM (series often up to 46.1 µM), without a hit: at the top dose activity, negative = less viability, actives largely listed as cytotoxic; 1.6% of 360,000 active; AID 686970;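 further: NT is the 2HG producing partner of a matched IDH1 knockdown line; 0% = DMSO-treated cells and -100% = media-only wells without cells; nearly all actives have a fitted effect of over 55% in size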
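Read-out is CellTiter-Glo luminescence after 10 minutes at room temperature, following 48 hours' compound treatment of HT-1080-NT cells (750 cells/well, RPMI, 5% FBS, 37 degrees C).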
MCF10A rerep = induces DNA re-replication in MCF 10a normal breast cells. MCF 10A DNA re-replication, Hoechst nuclear intensity, 48 h. Potency, µM (titrated, usually from 46.1 µM), for inactives: top-dose activity, positive = re-replication, most hits filed as activators. 2.9% of 350,000 active; further: % of control where 0% means no effect; nearly all actives have a fitted effect of over 50% in size
HT1080 IDH1KD tx = toxicity to HT-1080 IDH1 knockdown cells (counter line); HT-1080 IDH1 knockdown viability, ATP luminescence, 48 h; Potency, µM (series often up to 46.1 µM), inactives show at the highest dose activity, negative = toxicity, actives largely listed as cytotoxic; 2% of 360,000 active;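 further: 0% = DMSO wells and -100% = cell-free medium wells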
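Assay cells: HT-1080 with IDH1 knockdown, 750 per well, RPMI/5% FBS. Exposure: 48 h at 37 °C following 2 h pre-incubation. Read: CellTiter-Glo luminescence; fitted concentration-response, curve class assigned.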
Active calls of the source: *. Compounds with a hit are over-represented: about 8% of the library has one in this group of screens. The call rests on the fitted dose curve; in most records, active means well fitted curve in the direction sought with a large enough effect; inconclusive means small, poorly fitted or top-dose-only effect, or another doubt; inactive means no such curve, though single readings can be large; an effect the other way counts as inactive or inconclusive. Potency means the concentration at half of the fitted maximal effect.

COC1=C2C[C@H](C)C[C@H](OC)[C@@H](O)[C@@H](C)C=C(C)[C@H](OC(N)=O)[C@@H](OC)C=CC=C(C)C(=O)NC(=CC1=O)C2=O was read as KB-3-1 tox inconclusive and KB-V1 cytotox inactive.
`Cc1oc(-c2ccc(Cl)cc2)nc1CN1CCCC(C(=O)NCCCN2CCOCC2)C1` (centres undefined) gave KB-3-1 tox inconclusive, SW480 rereplic 11%, KB-V1 cytotox 18µM*, HT1080NT lethal -12%, MCF10A rerep inconclusive and HT1080 IDH1KD tx inconclusive.
For CCCCCCc1cc2cc(/C(N)=N/NC(=O)c3ccncc3)c(=O)oc2cc1O the results were KB-3-1 tox inactive, SW480 rereplic 1.6µM*, KB-V1 cytotox inactive, HT1080NT lethal -12%, MCF10A rerep 1.3µM* and HT1080 IDH1KD tx -4%.
For CCOC(=O)C(=NC(C)C)NNc1cc(Cl)ccc1Cl the results were KB-3-1 tox inactive, SW480 rereplic -9%, KB-V1 cytotox inactive, HT1080NT lethal 11%, MCF10A rerep 16µM* and HT1080 IDH1KD tx 1%.
`CC1(C(=O)NCC2CC2)Cc2c(-c3cccc(C(F)(F)F)c3)ccnc2O1` (centres undefined) gave KB-3-1 tox inconclusive, KB-V1 cytotox inconclusive, HT1080NT lethal inconclusive and HT1080 IDH1KD tx 21µM*.
For COc1ccc(CCNC(=O)c2cc(Nc3cc(C)cc(C)c3)nc3ccccc23)cc1OC the results were KB-3-1 tox inconclusive and KB-V1 cytotox inactive.
Screening COc1ccc(/C=C/C(=O)N2CCC(C(N)=O)CC2)cc1S(=O)(=O)N1CCOCC1 returned KB-3-1 tox inactive, SW480 rereplic -2%, KB-V1 cytotox inactive, HT1080NT lethal 12%, MCF10A rerep 0% and HT1080 IDH1KD tx 22%.
Screening Cc1ccc(NS(=O)(=O)c2cc3c(cc2F)NC(=O)CC3)cc1Cl returned KB-3-1 tox inconclusive and KB-V1 cytotox inactive.
For CCOC(=O)c1cc(S(=O)(=O)NCc2ccc(OC)cc2)[nH]n1 the results were KB-3-1 tox inactive and KB-V1 cytotox inactive.
Screening COc1cc(NC(=O)CCl)ccc(=O)c1 returned KB-3-1 tox inactive, KB-V1 cytotox inconclusive, HT1080NT lethal 21µM* and HT1080 IDH1KD tx 23µM*.
CC(=O)c1c(C)[nH]c(C(=O)Nc2ccc(Cl)cc2)c1C was read as KB-3-1 tox inactive, SW480 rereplic -2%, KB-V1 cytotox inactive, HT1080NT lethal -2%, MCF10A rerep 14% and HT1080 IDH1KD tx -27%.
Screening COc1ccc(/C=C/C(=O)NCc2cccnc2)cc1 returned KB-3-1 tox inactive, SW480 rereplic -3%, KB-V1 cytotox inactive, HT1080NT lethal 21%, MCF10A rerep -4% and HT1080 IDH1KD tx 7%.
`Cc1cc(C)n(-c2nc(SCCN3CCOCC3)c3c4c(sc3n2)CCCC4)n1` gave KB-3-1 tox inconclusive, SW480 rereplic 0%, KB-V1 cytotox inactive, HT1080NT lethal -6%, MCF10A rerep 6% and HT1080 IDH1KD tx -20%.
Screening COc1ccccc1N1CCN(C(=O)CN(c2ccccc2OC)S(=O)(=O)c2ccccc2)CC1 returned KB-3-1 tox inactive, SW480 rereplic 3%, KB-V1 cytotox 23µM*, HT1080NT lethal -1%, MCF10A rerep 14% and HT1080 IDH1KD tx -9%.
CC(C)N(C(=O)CSc1nnc(NC(=O)c2cccs2)s1)C(C)C was read as KB-3-1 tox inactive, SW480 rereplic -3%, KB-V1 cytotox 23µM*, HT1080NT lethal 1%, MCF10A rerep -1% and HT1080 IDH1KD tx -14%.
Cc1ccnc(NC(=O)C2CCN(S(=O)(=O)c3ccc(Cl)c(C(F)(F)F)c3)CC2)c1 was read as KB-3-1 tox inactive, SW480 rereplic 19%, KB-V1 cytotox inconclusive, HT1080NT lethal -5%, MCF10A rerep 20% and HT1080 IDH1KD tx 16%.
`COc1ccc2oc(C(=O)N(C)CCOc3ccc(Cl)cc3)c(C)c2c1` gave KB-3-1 tox inactive, SW480 rereplic 5%, KB-V1 cytotox inactive, HT1080NT lethal 10%, MCF10A rerep 9% and HT1080 IDH1KD tx -1%.
Cc1ccc(Cl)cc1N1CCN(C(=O)COc2cc(=O)n(C)c3ccccc23)CC1 was read as KB-3-1 tox inactive and KB-V1 cytotox inactive.
Screening CN(Cc1cc(Cl)cc(Cl)c1)CC(C(=O)c1ccccc1)c1ccccc1 (centres undefined) returned KB-3-1 tox inconclusive, SW480 rereplic 13µM*, KB-V1 cytotox inactive, HT1080NT lethal -22%, MCF10A rerep 16µM* and HT1080 IDH1KD tx inconclusive.
Screening O=C(/C=C/c1cccc2ccccc12)c1ccncc1 returned KB-3-1 tox 2.9µM*, SW480 rereplic inconclusive, KB-V1 cytotox 2.6µM*, HT1080NT lethal inconclusive, MCF10A rerep 12µM* and HT1080 IDH1KD tx inconclusive.
Cc1nc2c(sc3nc(N4CCOCC4)c4c(c32)CC(C)(C)OC4)c(-c2ccccc2)c1C(=O)O was read as KB-3-1 tox inactive, SW480 rereplic 21µM*, KB-V1 cytotox inactive, HT1080NT lethal 11%, MCF10A rerep 2.9µM* and HT1080 IDH1KD tx 1%.
Screening COc1cc(C(=O)Nc2cccc(-c3nc4cc(C)ccc4o3)c2C)cc(OC)c1OC returned KB-3-1 tox inactive, SW480 rereplic 1%, KB-V1 cytotox inactive, HT1080NT lethal -29%, MCF10A rerep 7.3µM* and HT1080 IDH1KD tx inconclusive.
CCOc1ccc(-c2nc3scc(-c4cccs4)c3c(=O)[nH]2)cc1 was read as KB-3-1 tox inactive, SW480 rereplic 21%, KB-V1 cytotox inactive, HT1080NT lethal 5%, MCF10A rerep 1.5µM* and HT1080 IDH1KD tx 6%.
Screening Cc1nc2c(C(=O)NCCc3ccccc3)cnn2c(C)c1Cc1c(F)cccc1Cl returned KB-3-1 tox inactive and KB-V1 cytotox inactive.
Screening N#Cc1c(SCC(=O)Nc2nc3ccc(Br)cc3s2)sc2c(O)cc(=O)[nH]c12 returned KB-3-1 tox inactive, SW480 rereplic 12µM*, KB-V1 cytotox inconclusive, HT1080NT lethal -5%, MCF10A rerep 15% and HT1080 IDH1KD tx -14%.
Screening CC(C)C[C@@H](CN1CCC[C@@H]1CN1C(=S)NC[C@@H]1Cc1ccc(O)cc1)N1C[C@H](Cc2ccc(O)cc2)N(CCc2ccccc2)C1=S returned KB-3-1 tox inactive, KB-V1 cytotox inconclusive, HT1080NT lethal 26µM* and HT1080 IDH1KD tx inconclusive.
